High-throughput results as filed in PubChem BioAssay.
Hedgehog inh: Sonic Hedgehog pathway inhibition. Shh-LIGHT2 Gli-luciferase reporter, 30 h. inhibition, % (test concentration not listed). 22,000 compounds, 2.1% hits;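 active means mean inhibition across valid replicates above about 65%, limit read from the data; inconclusive means mean under the limit, yet half or more replicates past it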;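 further: pathway switched on by Shh-conditioned medium diluted 1 in 25 in low serum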
NOMO-1 viab: STK33 inhibitor candidate reducing NOMO-1 cell viability; AID 2330; inhibition, % (test concentration not listed); NOMO-1 AML viability, CellTiter-Glo luminescence, 72 h; 37,000 compounds, 7.5% hits; in the data active means inhibition above about 80%; inconclusive means no clear call, values can overlap the other calls
MITF inh: inhibitors of MITF; TRPM1 promoter luciferase, luminescence, 24 h; inhibition, % (concentration not given with the values); 37,000 compounds, 0.28% hits; AID 2240; in the data active means inhibition above about 85%; inconclusive means no clear call, values can overlap the other calls; inactive means below about 68%;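 further: human melanocyte line stably carrying TRPM1 promoter luciferase reporter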
Starred values were filed as active, the others as inactive; ? = inconclusive; · = no result shown. Compounds with a hit are over-represented: about 8.1% of the library has one in this group of screens.

SMILES	Hedgehog inh	NOMO-1 viab	MITF inh
C/C=C(/C)C(=O)O[C@H]1[C@H](OC(=O)/C(C)=C\C)[C@]2(CO)[C@H](O)C[C@]3(C)C(=CCC4[C@@]5(C)CC[C@H](OC6OC(C(=O)O)C(O)C(OC7OC(C)C(O)C(OC8OC(CO)C(O)C(O)C8O)C7O)C6O)C(C)(C)C5CC[C@]43C)[C@@H]2CC1(C)C (stereo not given in full)	99.0*	121.9*	101.8*
CO[C@@H]1CC(OC2CCC3(C)C(CCC45CCC(C6=CC(=O)OC6)C(C)(CCC43)C5=O)C2)O[C@H](C)[C@@H]1O[C@@H]1O[C@H](CO[C@@H]2O[C@H](CO)[C@@H](O)[C@H](O)[C@H]2O)[C@@H](O)[C@H](O)[C@H]1O (stereo not given in full)	-34.1	118.9*	19.6
COc1ccc(NC(=O)Nc2ccc3c(c2)C(=O)N([C@@H](C)CO)C[C@H](C)[C@H](CN(C)Cc2ccc(Cl)c(Cl)c2)O3)cc1	17.0	104.2*	22.8
C[C@@H]1CN([C@@H](C)CO)C(=O)c2cccc(NC(=O)CCCCCC(=O)Nc3ccccc3N)c2O[C@@H]1CN(C)Cc1ccccc1	·	87.7*	-4.4
C[C@@H]1CCCCO[C@H](CN(C)Cc2ccc(C(=O)Nc3ccccc3N)cc2)[C@@H](C)CN([C@H](C)CO)C(=O)c2cc(NS(C)(=O)=O)ccc2O1	·	65.9	-4.7
COc1cc([N+](=O)[O-])ccc1NC(=O)CN(C)S(=O)(=O)c1ccccc1	·	-10.2	-3.0
COc1ccccc1CCNC(=O)c1cc(-c2ccc(C)o2)nc2ccccc12	·	24.6	-3.0
COc1ccc(OC)c(-c2cc(C(=O)NCCc3ccccc3OC)c3ccccc3n2)c1	·	44.5	28.9
C[C@@H]1CN([C@@H](C)CO)C(=O)c2cccc(NC(=O)CCCCCC(=O)Nc3ccccc3N)c2O[C@@H]1CN(C)Cc1ccc(Cl)c(Cl)c1	·	126.3*	39.5
C[C@H](CO)N1C[C@H](C)[C@H](CN(C)S(=O)(=O)c2ccc(Cl)cc2)Oc2c(NC(=O)C3CCCCC3)cccc2C1=O	102.8*	5.1	9.0
C[C@H](CO)N1C[C@H](C)[C@H](CN(C)Cc2ccc(C(F)(F)F)cc2)Oc2ccc(NC(=O)Cc3cn(C)c4ccccc34)cc2C1=O	·	22.4	34.6
O=C(CSc1nc2sc3c(c2c(=O)n1-c1ccccc1)CCCC3)Nc1ccccc1	·	29.5	-2.8
COc1ccc(NC(=O)Nc2ccc3c(c2)CC(=O)N([C@@H](C)CO)C[C@H](C)[C@H](CN(C)Cc2ccc(-c4ccccc4)cc2)O3)cc1	21.9	128.2*	24.0
C[C@H](CO)N1C[C@H](C)[C@H](CN(C)Cc2ccncc2)Oc2ccc(NC(=O)Cc3ccccc3)cc2C1=O	·	98.1*	3.4
CCOC(=O)CSc1n[nH]c(CN2c3ccccc3Sc3ccccc32)n1	?	116.7*	-3.4
C[C@H]1CN([C@@H](C)CO)C(=O)c2cc(NC(=O)Nc3ccc(C(F)(F)F)cc3)ccc2O[C@H]1CN(C)C(=O)Nc1ccc(C(F)(F)F)cc1	31.5	119.6*	40.7
CC(=O)O[C@H]1[C@H](Oc2cc(O)cc(O)c2C(=O)c2cc(O)cc(O)c2)O[C@H](CO)[C@@H](OC(=O)c2ccccc2)[C@@H]1O	-29.2	-2.5	0.8
COc1ccc(CN(C)C[C@@H]2Oc3c(NC(=O)Nc4ccc(C(F)(F)F)cc4)cccc3C(=O)N([C@@H](C)CO)C[C@@H]2C)cc1	-22.7	11.0	-8.8
COc1cc(Cc2nccc3cc(OC)c(OC)cc23)c(NC(=O)c2cccc(Br)c2)cc1OC	·	8.5	-8.4
O=C(CSc1nnnn1-c1ccccc1)Nc1ccc(-c2ccc([N+](=O)[O-])cc2)cc1	·	-14.3	7.3
CC(CC(N)=O)OC(=O)c1cc(Cl)cc(O)c1O (stereo not given)	-10.4	88.0*	26.8
Cc1nc([N+](=O)[O-])c(Sc2nc3ncc(Cl)cc3[nH]2)n1Cc1ccccc1	·	61.6	27.2
C[C@@H]1CN([C@H](C)CO)C(=O)c2cccc(NS(=O)(=O)c3cccs3)c2O[C@H]1CN(C)Cc1ccc(C(=O)Nc2ccccc2N)cc1	·	44.1	-10.6
OCCCc1n[nH]c(=S)n1-c1ccccc1	·	16.9	-15.8
O=C(CSc1nnnn1-c1ccccc1)Nc1cccc(I)c1	·	4.8	9.1
SMILES	Hedgehog inh	NOMO-1 viab	MITF inh
O=C1CN(C(=O)/C=C/c2ccccc2)C(c2ccccc2)c2cc(Br)ccc2N1 (stereo not given)	·	89.5*	33.8
CC(C)CNP(=O)(OC1CC(C)CCC1C(C)C)c1ccccc1 (stereo not given)	-5.2	31.2	-10.8
COc1ccc(N(CC(=O)Nc2c(C)cc(C)cc2C)S(C)(=O)=O)cc1Cl	·	15.0	8.0
O=C(Nc1cccc(Br)c1)c1cccc2c1C(=O)c1ccccc1-2	·	101.6*	22.1
CCC1(C)Cc2ccccc2-c2nc3[nH]nc(SCC(=O)Nc4ccc(OC)c(Cl)c4)n3c(=O)c21 (stereo not given)	·	-2.9	32.7
CCN(CC)c1cc(-c2cccs2)nc(SCC(=O)c2cccs2)c1C#N	49.9	122.1*	-1.1
O=C(CSc1ncnc2sc(-c3ccccc3)cc12)c1ccc2c(c1)OCCO2	-24.6	19.8	-0.7
COC(=O)c1ccccc1NC(=O)CN(c1ccc(F)c(Cl)c1)S(C)(=O)=O	·	-2.5	-2.9
COC(=O)c1ccc(C(=O)OC)c(NS(=O)(=O)c2ccc3c(c2)OCCO3)c1	·	47.8	29.8
C[C@@H]1CN([C@H](C)CO)C(=O)c2cccc(NC(=O)CCCCCC(=O)Nc3ccccc3N)c2O[C@@H]1CN(C)C	·	28.8	-28.3
COc1ccc(NC(=O)Nc2nn(Cc3c(F)cccc3Cl)cc2Cl)cc1OC	·	26.5	-12.0
O=[N+]([O-])c1ccccc1/C=C/CN1CCN(CCO)CC1	·	3.6	13.1
CCn1c(SCC(=O)Nc2cccc(Br)c2)nnc1-c1ccco1	·	15.3	5.0
O=C(CC1c2ccccc2Oc2ccccc21)Nc1ccccc1C(=O)N1CCCCC1	·	-2.8	1.3
COc1cc2nc(N3CCN(C(=O)c4ccco4)CC3)nc(N)c2cc1OC	1.2	94.6*	2.3
Cc1c(Br)c([N+](=O)[O-])nn1C(C)C(=O)Nc1ccccc1C(F)(F)F (stereo not given)	·	-7.5	-13.9
C[C@H]1CN([C@@H](C)CO)C(=O)c2cc(NC(=O)Cc3cn(C)c4ccccc34)ccc2O[C@H]1CN(C)Cc1ccccc1	·	83.8*	13.7
Cc1cc(C)c(NC(=O)CSc2nc(-c3ccccc3)cc(=O)[nH]2)c([N+](=O)[O-])c1	·	-36.2	-24.2
Cc1c(CNC(=S)Nc2cccc([N+](=O)[O-])c2)cnn1C	·	-0.3	-53.0
Cn1c(SCC(=O)N2CCc3ccccc32)nnc1-c1ccc(NC(=O)c2ccc(F)cc2)cc1	·	33.3	4.4
O=C(CCCC(=O)Nc1cc(C(F)(F)F)ccc1Cl)Nc1cc(C(F)(F)F)ccc1Cl	·	15.8	31.2
C[C@@H]1CN([C@H](C)CO)C(=O)c2cccc(NS(=O)(=O)c3ccccc3)c2O[C@H]1CN(C)Cc1ccc(C(=O)Nc2ccccc2N)cc1	·	58.2	-20.3
C[C@H](CO)N1C[C@H](C)[C@H](CN(C)Cc2ccc(C(=O)Nc3ccccc3N)cc2)Oc2c(NS(=O)(=O)c3ccc(Cl)cc3)cccc2C1=O	·	120.6*	43.2
Cc1[nH]c2ccccc2c1C(=O)CSc1nnc2ccccn12	·	-17.8	-92.4
CC(C)OC(=O)CSc1nc(-c2cccs2)cc(C(F)(F)F)c1C#N	·	40.3	17.1
SMILES	Hedgehog inh	NOMO-1 viab	MITF inh
Cc1cc(-c2ccccn2)n[nH]c1=O	-10.5	13.6	-32.4
CC1(C)CCc2cc(-c3ccn(S(=O)(=O)c4ccc(Cl)cc4)n3)ccc2O1	26.0	67.9	13.9
Cc1ccc(NC(=O)C(C)NS(=O)(=O)c2ccc(F)cc2)c(C)c1 (stereo not given)	·	-23.7	-8.9
C[C@@H]1CCCCO[C@@H](CN(C)C(=O)Nc2cccc3ccccc23)[C@@H](C)CN([C@H](C)CO)C(=O)c2cc(NS(=O)(=O)c3ccc(Cl)cc3)ccc2O1	-3.0	101.5*	23.8
O=C(CSc1nnc(-c2ccccc2F)n1-c1ccc(Cl)cc1)Nc1ccc(F)cc1F	·	4.4	10.8
CCOC(=O)c1oc2ccccc2c1NC(=O)CCN1CCCCC1	·	18.0	3.5
